# In PubChem BioAssay AID1259376 (The Scripps Research Institute Molecular Screening Center, 2018):
# The campaign covered roughly 4,700 compounds. About 360 (7.7%) were called active.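 Rule for the calls: active = inhibition above a cutoff derived from the DMSO control wells (cut at about 30% in these data); inactive = the rest.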 The list is a sample of the results.
# Test: bead signal artefacts at single dose – biochemical, AlphaScreen, triplicate, counter-screen for MITF inhibitor project (AID 1259376)
# Conditions: LysRS AlphaScreen counterscreen, signal interference, at 2.6 µM, hits give high values
row,SMILES,inhibition
1,COc1cc(CN2CCN(Cc3ccc(C)cc3)CC2)c([N+](=O)[O-])cc1OC,13.5% (inactive)
2,CCc1ccc(NC(=O)CS(=O)CC(=O)NCCCc2ccccc2)cc1 (stereo not given),-4.98% (inactive)
3,CC(=O)N1CCN(CC(=O)Nc2ccc(C)c(F)c2)CC1,5.18% (inactive)
4,COc1ccc(NC(=O)c2cc3n(n2)C(C(F)(F)F)CC(c2ccc(OC)c(OC)c2)N3)cc1OC (stereo not given),-6.86% (inactive)
5,COc1ccc(CN2CCN(Cc3ccccc3C(F)(F)F)CC2)cc1OC,17.4% (inactive)
6,Cc1cc(OCCN2CCN(C)CC2)ccc1C(C)C,4.96% (inactive)
7,O=C(c1ccc2c(c1)C(=O)N(Cc1cccnc1)C2=O)c1ccc2c(c1)C(=O)N(Cc1cccnc1)C2=O,24.6% (inactive)
8,COc1cccc(/C=C(\C#N)c2nc3ccccc3[nH]2)c1OCc1ccc(Cl)cc1Cl,0.18% (inactive)
9,O=C(O)C1C2C=CC(O2)C1C(=O)Nc1nccs1 (stereo not given),13.2% (inactive)
10,COc1ccc(CN2CCN(Cc3cc(OC)c(OC)c(OC)c3)CC2)cc1,14.7% (inactive)
11,COc1cccc(CN2CCN(CCCc3ccccc3)CC2CCO)c1 (stereo not given),-5.46% (inactive)
12,Fc1ccc(CN2CCN(C3CCCC3)CC2)cc1,5.37% (inactive)
13,CSc1nnc(SCc2nc3sc(C(=O)O)c(C)c3c(=O)[nH]2)s1,11.5% (inactive)
14,OCCOCCN1CCN(Cc2ccc(Cl)cc2)CC1,3.33% (inactive)
15,O=C(C1CCN(Cc2nc3ccccc3[nH]2)CC1)N1CCN(c2ccccn2)CC1,13.8% (inactive)
16,COc1cccc(CN2CCN(C/C=C/c3ccccc3)CC2)c1OC,5.04% (inactive)
17,Cc1ccc(C)c(OCCN2CCOCC2)c1C,17.5% (inactive)
18,Cc1cccc(NC(=O)CNCCN2CCCCC2)c1C,12.4% (inactive)
19,C=CCNCCOCCOc1cc(C)ccc1C(C)(C)C,15.9% (inactive)
20,C[C@@H](OCc1ccccc1)[C@@H]1NC(=O)[C@H]2CN(C(=O)Nc3cccc(F)c3)CCN2C1=O,1.57% (inactive)
21,O=C(CNCc1ccc(F)cc1)Nc1ccc(N2CCCC2)cc1,25.2% (inactive)
22,COc1ccc(NC(=O)CN2CCN(C)CC2)c(OC)c1,13.8% (inactive)
23,CCS(=O)(=O)N1CCN(C2CCCCC2C)CC1 (stereo not given),7.29% (inactive)
24,COc1cc(CN2CCN(Cc3ccccc3Br)CC2)cc(OC)c1,9.78% (inactive)
25,COc1cc2nc(-c3cccc(C(C)=O)c3)nc(N)c2cc1OC,13.2% (inactive)

row,SMILES,inhibition
1,Cc1ccccc1NC(=O)NCCOc1cc(N2CCCC2)ncn1,13.1% (inactive)
2,CC(=O)c1cccc(N2C(=O)c3cccnc3C2=O)c1,27.9% (inactive)
3,COc1ccc2c(c1)CC(C(=O)Nc1ccc(-c3cn[nH]c3)cc1OCc1ccccc1)CO2 (stereo not given),22.5% (inactive)
4,CCN(CC)CCN1COc2c(cc(Cl)c3cccnc23)C1,100% (active)
5,COc1ccc(Cn2nnc(C(=O)Nc3cccc(Cl)c3)c2N)cc1,14.3% (inactive)
6,c1cc2c(cc1CN1CCN(C3CCCCC3)CC1)OCO2,2.75% (inactive)
7,COc1ccc(CN2CCN(Cc3ccccc3OC)CC2)cc1Br,7.62% (inactive)
8,COC(=O)c1cccc(NS(=O)(=O)c2ccc3ccccc3c2)c1C,21.9% (inactive)
9,CCN1CCN(CC(O)COc2cccc(C(=O)OC)c2)CC1 (stereo not given),-1.14% (inactive)
10,Cc1cnc(NCc2ccc3c(c2)OCO3)nc1Nc1ccccc1,7.89% (inactive)
11,CC1CCC2C(=O)N(c3ccc(I)cc3)C(=O)C2C1 (stereo not given),0.06% (inactive)
12,COc1ccc(CN2CCN(C3CCC(C)CC3)CC2)c(OC)c1OC (stereo not given),-12.1% (inactive)
13,Cn1c(-c2ccc(F)cc2)cnc1NCc1cccnc1,-4.79% (inactive)
14,CC(NCCCN1CCOCC1)C(=O)Nc1ccccc1 (stereo not given),12.1% (inactive)
15,C=CCc1cc(C)ccc1OCCCn1ccnc1,7.18% (inactive)
16,O=[N+]([O-])c1ccccc1CN1CCN(Cc2cccnc2)CC1,12.2% (inactive)
17,CCOc1ccc(CN2CCCN(C)CC2)cc1,0.42% (inactive)
18,CCOc1ccc(CN2CCN(C(=O)c3cccc(Cl)c3)CC2)cc1,0.05% (inactive)
19,COc1ccccc1CN1CC(C)OC(C)C1 (stereo not given),3.15% (inactive)
20,CC1CN(CCOc2ccccc2[N+](=O)[O-])CC(C)O1 (stereo not given),13.4% (inactive)
21,O=S(=O)(c1ccc(Br)cc1Cl)N1CCN(CCc2ccncc2)CC1,16.2% (inactive)
22,CSc1ccc(CN2CCN(Cc3cccc(Oc4ccccc4)c3)CC2)cc1,6.5% (inactive)
23,CC1CCCCC1NC(=O)CSc1nnc(-c2ccncc2)n1CCCN(C)C (stereo not given),14.7% (inactive)
24,COC(=O)C(C)CN1CCN(Cc2ccc3c(c2)OCO3)CC1 (stereo not given),13.8% (inactive)
25,CCN1CCN(CCOCCOc2ccc([N+](=O)[O-])cc2)CC1,9.29% (inactive)

row,SMILES,inhibition
1,COc1ccc(Br)cc1CN1CCN(CCOCCO)CC1,-5.73% (inactive)
2,CCC(C)NCCOCCOc1cc(C)cc(C)c1C (stereo not given),-2.01% (inactive)
3,Brc1cccc(CN2CCN(Cc3cccnc3)CC2)c1,-5.02% (inactive)
4,O=[N+]([O-])c1ccc(OCc2nnc(SCCN3CCOCC3)n2-c2ccccc2)cc1,-4.47% (inactive)
5,O=C(CNCc1cccnc1)Nc1ccc(C(=O)N2CCCCC2)cc1,8.3% (inactive)
6,O=C(c1cccc(Cl)c1)N1CCN(Cc2cccnc2)CC1,7.21% (inactive)
7,CC(C)(C)NCC(=O)Nc1c2c(nc3ccccc13)N(Cc1ccccc1)CC2,15.5% (inactive)
8,Cc1ccc(C(C)C)c(OCCN2CCNCC2)c1,-3.79% (inactive)
9,CCSc1ccccc1C(=O)N1CCN(c2ccc(-c3ccccn3)nn2)CC1,101% (active)
10,C/C(N)=C(/C#N)C(=O)COC(=O)c1c2c(nc3ccccc13)/C(=C/c1ccco1)CC2,-24.2% (inactive)
11,c1ccc(Oc2cccc(OCCCCn3cncn3)c2)cc1,0.8% (inactive)
12,COc1ccc(CN2CCC(C(=O)N3CCN(Cc4ccccc4)CC3)CC2)cc1,8.38% (inactive)
13,Cc1cc(NC(=O)CSc2ccc(-c3ccccn3)nn2)no1,93.4% (active)
14,COc1cc(CN(CCN(C)C)Cc2ccccc2)cc(OC)c1,2.44% (inactive)
15,CCN(C(=O)Cc1nc(N)n[nH]1)C1(C(=O)Nc2ccc(C)cc2)CCCCC1,101% (active)
16,O=C(CCC(=O)OCc1ccc(Cl)cc1)Nc1ccc([N+](=O)[O-])cc1,14.7% (inactive)
17,CCOc1cccc(C2C(C(=O)OCCOc3ccccc3)=C(C)NC3=C2C(=O)CCC3)c1 (stereo not given),14.4% (inactive)
18,O=C(Nc1ccc2c(c1)OCO2)C(c1ccccc1)N(Cc1ccccc1)Cc1ccccc1 (stereo not given),-2.62% (inactive)
19,COc1cccc(CN2CCN(Cc3ccc(C(F)(F)F)cc3)CC2)c1OC,-5.41% (inactive)
20,Clc1ccc(CN2CCN(CC3CC=CCC3)CC2)cc1 (stereo not given),1.68% (inactive)
21,COc1ccc(Br)cc1CN1CCN(C(=O)c2cccnc2)CC1,-9.47% (inactive)
22,COc1ccc(CNCC2CN(CC(C)C)CCO2)cc1 (stereo not given),10.1% (inactive)
23,CCCS(=O)(=O)N1CCN(Cc2ccc(OC)c(OCc3ccccc3)c2)CC1,9.8% (inactive)
24,Fc1cccc(Cl)c1Cn1nnc(-c2ccncc2)n1,12.8% (inactive)
25,Cc1cc(NC(=O)CNCCCN(C)C)no1,1.07% (inactive)

row,SMILES,inhibition
1,Cc1nnc(N2CCC(Cc3ccccc3)CC2)c2ccccc12,6.39% (inactive)
2,CN1CCN(CCC(=O)N/N=C/c2ccsc2)CC1,-5.86% (inactive)
3,CCN(CCN(C)C)Cc1c(Cl)cccc1Cl,-9.64% (inactive)
4,COC(=O)c1sc(NC(=O)c2ccccc2C)c(C#N)c1C,-2.84% (inactive)
5,Cn1c(=O)oc2cc(S(=O)(=O)N3CCC(C(=O)NC(C)(C)C)CC3)ccc21,0.26% (inactive)
6,COCc1nc2ccccc2n1CCc1noc(-c2ccco2)n1,-8.54% (inactive)
7,COc1cc(CN2CCN(Cc3cccnc3)CC2)cc(OC)c1OC,18.8% (inactive)
8,N#C/C(=C/c1ccc(-c2ccc3c(c2)C(=O)NC3=O)o1)C(=O)O,13.4% (inactive)
9,CN(CCc1ccccn1)CC(=O)N1CCc2ccccc21,-7.9% (inactive)
10,c1ccc(-c2ccccc2OCCNCCN2CCOCC2)cc1,24.1% (inactive)
11,CCC(C)c1ccccc1NC(=O)CN(C)CC(=O)Nc1ccccc1SC (stereo not given),3.28% (inactive)
12,COc1ccc2c(c1)CC(c1nc(Nc3ccc4cnccc4c3)c3ccccc3n1)CO2 (stereo not given),8.8% (inactive)
13,CN(C)c1cccc(Nc2ccc(-c3cccc(C=O)c3)cn2)c1,73.1% (active)
14,COc1cc(CN2CCN(Cc3ccc(Cl)cc3)CC2)c([N+](=O)[O-])cc1OC,4.12% (inactive)
15,O=C1NC(c2ccccc2[N+](=O)[O-])C(C(=O)c2cccs2)C(O)(C(F)(F)F)N1 (stereo not given),12.5% (inactive)
16,CC1CCN(S(=O)(=O)c2ccc(Cl)c(C(=O)Nc3ccccc3[N+](=O)[O-])c2)CC1,14.3% (inactive)
17,COc1ccc(C2C(C(C)=O)=C(C)N=C3SCC(=O)N32)c(OC)c1 (stereo not given),-6.53% (inactive)
18,CCN1CCN(CCOCCOc2ccccc2OCc2ccccc2)CC1,9.59% (inactive)
19,CCOc1cc(CN2CCN(Cc3ccccn3)CC2)ccc1OC,17.5% (inactive)
20,CCCCC(=O)NCc1ccc(F)cc1,10.9% (inactive)
21,Cc1ccc(NC(=O)CNCCCSc2ccccc2)cc1C,20.6% (inactive)
22,CC[C@@H]1NC(=O)[C@H]2CN(C(=O)NCc3ccccc3)CCN2C1=O,2.23% (inactive)
23,CC(C)(C)n1nnnc1C(c1ccc2ncccc2c1)N1CCSCC1 (stereo not given),30.7% (active)
24,Cc1ccc(C)n1C(Cc1ccccc1)C(=O)O (stereo not given),-2% (inactive)
25,COC(=O)CSc1nc(C2CC2)nc2ccccc12,9% (inactive)
